Assay results as given in PubChem BioAssay (EPA / NIEHS).
Records with an inconclusive call do not appear. Active and inactive are the calls of the source. The calls were made as follows: active = hit-call score of the fitted dose curve at least 0.9, where 1 is the maximum; inconclusive = response in the unintended direction; inactive = score below 0.9.

The compounds below were run against human Vitamin D Receptor (VDR), VDR (gene 7421) (UniProt P11473) (assay: ATG_VDR_TRANS: Attagene TRANS-FACTORIAL HepG2 Assay for human Vitamin D Receptor (VDR) (AID 2283022)).
Sequence of human Vitamin D Receptor (VDR), VDR (gene 7421) (P11473 whole entry, looked up, the tested form may be a part): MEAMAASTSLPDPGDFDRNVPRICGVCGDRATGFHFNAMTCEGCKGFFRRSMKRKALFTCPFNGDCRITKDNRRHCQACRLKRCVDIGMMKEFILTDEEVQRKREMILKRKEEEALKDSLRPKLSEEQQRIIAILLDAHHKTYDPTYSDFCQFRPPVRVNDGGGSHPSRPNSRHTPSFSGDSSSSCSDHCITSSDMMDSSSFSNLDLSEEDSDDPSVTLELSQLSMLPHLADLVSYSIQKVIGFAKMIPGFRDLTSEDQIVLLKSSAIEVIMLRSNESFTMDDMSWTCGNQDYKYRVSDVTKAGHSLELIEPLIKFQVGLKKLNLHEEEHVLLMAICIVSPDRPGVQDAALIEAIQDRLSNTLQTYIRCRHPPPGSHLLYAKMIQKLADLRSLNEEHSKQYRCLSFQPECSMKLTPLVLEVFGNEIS
In short: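 Steps: transfect HepG2 with GAL4-UAS-driven reporter constructs; dose compounds 24 h; isolate RNA, reverse-transcribe, PCR-amplify with 6-FAM-labelled primer extension and HpaI digestion; quantify fragments by capillary electrophoresis relative to DMSO.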
In the case of `Cc1cc(N)n(-c2ccccc2)n1`, the outcome is reported as “inactive”. With `COc1ccc2[nH]cc(CCNC(C)=O)c2c1` the outcome was “inactive”. With `C=C/C(C)=C/C/C=C(\C)CCC=C(C)C` the outcome was “inactive”. For `CCCCCCOC(C)=O`, the outcome was “inactive”. For `CC(C)(C)C1CCC(O)CC1` (configuration not stated), the outcome was “inactive”. For `CC/C=C\CCOC(=O)C(C)C`, the outcome was “inactive”. For `CC(C)COC(=O)c1ccccc1`, the outcome was “inactive”.
